Data reported in PubChem BioAssay AID463173 (ICCB-Longwood Screening Facility, Harvard Medical School, 2010).
Among all 52,000 compounds or so, about 4,300 (8.3%) were called active. Shown is part of a subset that was picked to be rich in actives. Unmarked numbers belong to inactive results. No stated cut-off is given here; in the data, active means survival mostly below about 52% (no sharp cut-off); inactive means mostly above about 56%.

Tested on: DeltatarO mutant
Test: growth inhibition of S. aureus wild type versus tarO mutant, primary screen, teichoic acid synthesis inhibitors, RN4220, OD600 (AID 463173)
Conditions: OD600, 18 h, active compounds read low, screened at 18.75 µg/mL (by protocol)

Compared with `COc1ccc(-c2noc(N3CCN(c4ccc(Cl)cc4)CC3)n2)cc1OC`, `Cc1ccc(N2CCN(S(=O)(=O)c3nnc(NC(=O)c4cccc(F)c4)s3)CC2)cc1` is lower in survival: 80% for the first, 57% for the second.

Going from `Cc1ccc(-c2cc(C(=O)N3CCN(S(=O)(=O)c4ccc(Br)s4)CC3)[nH]n2)cc1C` to `CCc1cccc2sc(N3CCN(C(=O)c4cc5ccccc5cc4OC)CC3)nc12`, the survival rises from 83% to 119%.

Going from `CCOc1ccc(C2c3c(oc4ccc(C)cc4c3=O)C(=O)N2c2nc(C)c(C)s2)cc1OC` (stereo not given) to `CCOC(=O)c1cc(-c2ccc(F)cc2)n(CCC(=O)Nc2nc3cc(C)c(C)cc3s2)c1C`, the survival falls from 170% to 85%.

First: Cc1cc(C)cc(NC(=O)Cn2nnc(C(=O)Nc3cc(C)cc(C)c3)c2N)c1
Second: COCCOC(=O)Cn1nnc2sc(-c3ccccc3)cc2c1=O
The survival of the first is higher: 74% for the first, 65% for the second.

Compared with `Cc1ccc2c(CC(=O)Nc3cccc(Cl)c3C)coc2c1`, `Cc1ccc2nc(NC(=O)c3ccc(S(=O)(=O)N4CCC(C)CC4)cc3)sc2c1` is lower in survival: 100% for the first, 93% for the second.

`Cc1cccc(CN2CCC(CNC(=O)c3c(C)oc4ncnc(N5CCCCC5)c34)CC2)c1` and `Cc1oc2ncnc(N3CCCCC3)c2c1C(=O)NCC1CCN(Cc2ccc(F)cc2)CC1` are the same in survival: 77% for the first, 77% for the second.

Going from `CCc1ccc(CNC(=O)c2c(C)oc3ncnc(N4CCOCC4)c23)cc1` to `Cc1oc2ncnc(N3CCOCC3)c2c1C(=O)NCc1ccc(Cl)cc1`, the survival falls from 128% to 94%.

First: CCc1ccccc1N(CC)C(=O)c1c(C)oc2ncnc(N3CCOCC3)c12
Second: CCCN(C(=O)c1c(C)oc2ncnc(N3CCOCC3)c12)c1ccc(Cl)c(Cl)c1
The survival of the first is higher: 96% for the first, 46% for the second.

Compared with `COc1ccc2oc(=O)c(C(=O)NCc3cccnc3)cc2c1`, `COCC(=O)NCc1nc2cccnc2n1Cc1ccc(F)cc1` is lower in survival: 83% for the first, 60% for the second.

Going from `COc1ccc(-n2nc(C(=O)N3CCN(c4ccc(F)cc4)CC3)c3c4ccccc4n(C)c3c2=O)cc1` to `CCOc1ccccc1NC(=O)c1ccc(F)c(S(=O)(=O)N2CCN(c3ccc(F)cc3)CC2)c1`, the survival rises from 69% to 76%.

Going from `Cc1cc(N2CCN(c3cccc(C)c3C)CC2)n2cnnc2n1` to `COc1ccc(C(=O)Nc2nnc(S(=O)(=O)N3CCC(C)CC3)s2)cc1OC`, the survival falls from 99% to 79%.

Compared with `Cc1ccc(NC(=O)Cn2c(=O)oc3cc(S(=O)(=O)N4CCCC4)ccc32)cc1F`, `CCCNC(=O)CN1C(=O)COc2ccc(S(=O)(=O)N3CCCC3)cc21` is lower in survival: 113% for the first, 86% for the second.

First: CCCN(CCC)CCCNC(=O)c1cn(CC)c2ccc(S(=O)(=O)N(C)C3CCCCC3)cc2c1=O
Second: CCCCN(CCCC)CCNC(=O)c1cn(CC)c2ccc(S(=O)(=O)N(C)C3CCCCC3)cc2c1=O
The survival of the first is lower: 94% for the first, 144% for the second.

Compared with `Cc1cccc(NC(=O)c2ccc(F)c(S(=O)(=O)N3CCC4(CC3)OCCO4)c2)c1`, `O=C(Nc1nnc(S(=O)(=O)N2CCOCC2)s1)c1cccc(F)c1` is higher in survival: 72% for the first, 80% for the second.

Compared with `COc1cc(-c2cc3n(C)c(C)c(CCC(=O)NC4CCC(C)CC4)c(=O)n3n2)cc(OC)c1OC` (stereo not given), `COc1ccc(N(C(=O)c2ccco2)C(C(=O)NC2CCCC2)c2cc(OC)c(OC)c(OC)c2)cc1` (stereo not given) is lower in survival: 101% for the first, 84% for the second.

Going from `CCOc1ccc(CCNC(=O)Cn2ncn3c(cc4ccccc43)c2=O)cc1OCC` to `Cc1ccccc1C(=O)Nc1ccc(OCc2cc(=O)n3ccccc3n2)cc1`, the survival falls from 85% to 54%.

Going from `COC(=O)C1(CO)NC(c2ccc(Cl)cc2)C2C(=O)N(C)C(=O)C21` (stereo not given) to `O=C1CCc2cc(S(=O)(=O)NCc3ccc(Cl)cc3)cc3c2N1CC3`, the survival rises from 66% to 77%.

First: COc1ccc2nc(NC(=O)c3ccc(S(=O)(=O)N4CCC(C)CC4)cc3)sc2c1
Second: COc1ccc(NC(=O)c2c(NCc3ccc(OC)c(OC)c3OC)sc3c2CCC3)c(OC)c1
The survival of the first is higher: 91% for the first, 83% for the second.

Compared with `CN1CCN(C(=O)c2ccccc2C(=O)O)CC1`, `CCCC(C(=O)NC1CCCC1)N(Cc1ccccc1)C(=O)Cn1nnc(-c2ccc(C)o2)n1` (stereo not given) is lower in survival: 96% for the first, 66% for the second.

Compared with `CCc1nn2c(=O)cc(COC(=O)c3ccc4c(c3)OCO4)nc2s1`, `O=C(NC1CCCC1)C(c1ccccc1)N(Cc1ccc2c(c1)OCO2)C(=O)c1ccco1` (stereo not given) is lower in survival: 76% for the first, 73% for the second.

Going from `Cc1n[nH]c(=S)n1CC1CCCO1` (stereo not given) to `COc1ccc(C(C(=O)NC2CCCC2)N(Cc2ccc(C)cc2)C(=O)c2ccn[nH]2)cc1OC` (stereo not given), the survival rises from 77% to 104%.

Going from `COc1cccc(Cn2c(=O)n(-c3ccc(Br)cc3F)c(=O)c3sc4ccccc4c32)c1` to `COc1ccc(-c2nnn(CC(=O)N(Cc3ccccc3)C(C)C(=O)NC3CCCC3)n2)cc1OC` (stereo not given), the survival falls from 96% to 84%.

For `O=C(NC1CCCCC1)C(c1ccco1)N(Cc1ccccc1)C(=O)Cn1nnc2ccccc21` (stereo not given), the survival was 69%.

With `CCCCN1CC(c2nc3ccccc3n2CCCCOc2cc(C)cc(C)c2)CC1=O` (stereo not given) the survival was 33% (active).
In the case of `CCCCN1CC(c2nc3ccccc3n2CCCCOc2ccc(C)c(C)c2)CC1=O` (stereo not given), the survival is reported as 20% (active).
With `COC(=O)CCN(C(=O)c1c(C)oc2ncnc(N3CCOCC3)c12)c1ccccc1` the survival was 8% (active).
With `Cc1oc2ncnc(N3CCCCC3)c2c1C(=O)NCC1CCN(Cc2cccc(F)c2)CC1` the survival was -5% (active).
With `Cc1ccc(CNC(=O)c2c(C)oc3ncnc(N4CCOCC4)c23)cc1` the survival was 17% (active).
In the case of `CCCCSCCCNC(=O)c1cn(CC)c2ccc(S(=O)(=O)N(C)C3CCCCC3)cc2c1=O`, the survival is reported as 24% (active).
In the case of `Cc1cccc(NC(=O)c2ccc(F)c(S(=O)(=O)N3CCN(c4ccc(F)cc4)CC3)c2)c1`, the survival is reported as -1% (active).
`CC1CCN(S(=O)(=O)c2ccc(C(=O)Nc3nc4ccc(F)cc4s3)cc2)CC1` was tested, and the survival was 46% (active).
`CC1CCN(S(=O)(=O)c2nnc(NC(=O)c3cccc(Br)c3)s2)CC1` was tested, and the survival was 31% (active).
In the case of `CC1CCN(S(=O)(=O)c2nnc(NC(=O)c3cccc(Cl)c3)s2)CC1`, the survival is reported as 23% (active).
For `Cc1cccc(C(=O)Nc2nnc(S(=O)(=O)N3CCC(C)CC3)s2)c1`, the survival was 35% (active).
With `CC1CCN(S(=O)(=O)c2nnc(NC(=O)c3cccc(F)c3)s2)CC1` the survival was 31% (active).
With `CCOC(=O)CN(Cc1ccccc1)C(C(=O)NC1CCCCC1)c1ccccc1` (stereo not given) the survival was -1% (active).
For `CCOC(=O)CN(Cc1ccccc1)C(C(=O)NC1CCCCC1)c1ccc(OC)cc1` (stereo not given), the survival was 20% (active).
`CCOC(=O)CN(Cc1ccccc1)C(C(=O)NC1CCCCC1)c1ccc(C)cc1` (stereo not given) was tested, and the survival was -3% (active).
